Only some compounds are listed: those with a hit (about 9.6% of all), similar ones and a draw of the others.
Autophagy HCS: autophagy modulators in MEF cells, primary screen, imaging, high-content, MEF GFP-LC3. MEF GFP-LC3 puncta imaging; test concentration mostly 10 µM. calls only at 10 µM (by protocol). hit rate 0.98% among 190,000. AID 463193, 2010;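 active = percentage of spot-positive cells more than 3 SD above its plate mean, without a fluorescence outlier flag or 80% toxicity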;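 also: spot-positive cell cutoff set from DMSO-treated cells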
PTEN del growth: growth suppression of PTEN-null HCT116, primary screen, cell-based, CellTiter-Glo; HCT116 PTEN-null viability, 60 h; hits give low values; viability, % at 10 µM; hit rate 1.2% among 140,000; AID 827, 2007;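 active = viability at or below a set limit, 4 SD under the median of all tested compounds, cut at about 3.7% in these data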;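 also: PTEN knockout HCT116 line with beta catenin targeted HCT116 as companion control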
Lmaj promast: Leishmania major promastigote growth inhibition, primary screen; hit rate 9% among 200,000; inhibition, % at 10 µM; Leishmania major promastigotes, resazurin fluorescence viability; AID 1063, 2008; in the data active = inhibition above about 50%;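 also: promastigotes grown with compound for 44 hours at 28 °C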
Insulin prom up: insulin promoter activators in MIN6 cells, imaging, high-content screening, mouse beta cells; MIN6 insulin promoter-GFP reporter; hits give high values; z-score at 5 µM; hit rate 0.3% among 190,000;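 active = z-score above 3 at 5 µM with at least 500 cells counted in the well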
Insulin prom inh: inhibitors of insulin promoter-driven GFP, primary screen, imaging, TRM-6 cells (human fetal islet line), eGFP reporter, cell count; reporter expression induced with tamoxifen; inhibition, % at 2 µM; hit rate 0.9% among 130,000;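 active = inhibition above the mean plus 3 SD, with well images judged a real hit on visual review, cut at about 60% in these data, passing the limit was not always enough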
bCat KO growth: primary screen for growth suppressors in beta-catenin knockout HCT116 cells (colon tumor, human). HCT116 beta-catenin knockout viability, CellTiter-Glo, 60 h; hits give low values. viability, % at 10 µM. hit rate 1.5% among 140,000;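 active = viability at or under a set limit, the compound median less 4 SD, cut at about 6% in these data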;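 also: 0% = Hyamine 1622 control at 20 µM and 100% = untreated cell control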
* = called active by the depositor.

Cc1ccc(S(=O)(=O)Nc2ccc(NC(=O)Nc3cccc(C(F)(F)F)c3)cc2)cc1 was read as Autophagy HCS inactive, PTEN del growth 1.6*, Lmaj promast 70.2*, Insulin prom up -1.15 and bCat KO growth 1.2*.
CCCN(CCC)S(=O)(=O)c1ccc(NC(=O)COc2ccccc2)cc1 was read as Autophagy HCS inactive, PTEN del growth 51.4, Lmaj promast 97.9*, Insulin prom up -0.33, Insulin prom inh 17.1 and bCat KO growth 53.0.
Screening O=[N+]([O-])c1ccc(/C=N/N=C/c2ccc([N+](=O)[O-])o2)o1 returned Autophagy HCS inactive, Lmaj promast 100.4*, Insulin prom up inconclusive and Insulin prom inh inactive.
For COC(=O)C1=C(C)N(CCc2ccc(OC)cc2)C(=O)C1 the results were Autophagy HCS inactive, PTEN del growth 88.2, Lmaj promast -3.1, Insulin prom up 1.33, Insulin prom inh 42.9 and bCat KO growth 83.1.
For Cc1cc(O)c(C=Nc2ccc(Cl)cn2)c(=O)o1 the results were Autophagy HCS inactive, PTEN del growth 96.6, Lmaj promast -7.0, Insulin prom inh -15.4 and bCat KO growth 91.8.
CCOC(=O)N/N=C/c1c(F)cccc1F was read as Autophagy HCS inactive, PTEN del growth 97.3, Lmaj promast 10.8, Insulin prom up -0.48, Insulin prom inh -57.1 and bCat KO growth 90.4.
Screening CN(Cc1ccccc1)C(=O)C1CCN(S(=O)(=O)c2cc([N+](=O)[O-])ccc2Cl)CC1 returned Autophagy HCS inactive, PTEN del growth 68.7, Lmaj promast 22.0, Insulin prom up 2 and bCat KO growth 65.4.
Screening COc1ccc(NC(=S)N2CCCC(c3nc4ccc(C)cc4[nH]3)C2)c(OC)c1 (stereo unspecified) returned Autophagy HCS inactive, Lmaj promast 99.9* and Insulin prom up -0.49.
For Cc1ccsc1C(=O)NC(C)c1ccc2c(c1)OCO2 (stereo unspecified) the results were Autophagy HCS inactive, PTEN del growth 96.6, Lmaj promast -7.5, Insulin prom up 0.2, Insulin prom inh -30.0 and bCat KO growth 98.5.
Cc1ccc(NC(=O)CN2C(=O)/C(=C3\SC(=S)N(C4CCS(=O)(=O)C4)C3=O)c3ccccc32)cc1 (stereo unspecified) was read as Autophagy HCS inactive, PTEN del growth 51.6, Lmaj promast 90.6*, Insulin prom up -0.24 and bCat KO growth 54.4.
CC(C)CC(=O)Nc1cccc(-c2nc3ccccc3[nH]2)c1 was read as Insulin prom up -0.62.
For C#CCNC(=O)C1=C[C@@H](C(C)(C)C)C[C@@H](OCc2ccc(CO)cc2)O1 the results were Autophagy HCS inactive, Lmaj promast 98.3* and Insulin prom up 1.02.
For O=S(=O)(Nc1cc2nc3ccccc3nc2n1Cc1ccccc1)c1ccc(Cl)cc1 the results were Autophagy HCS active, PTEN del growth 76.0, Lmaj promast 8.1 and bCat KO growth 86.0.
Screening CC(Oc1cccc(Cl)c1)C(=O)Nc1ccc([N+](=O)[O-])cn1 (stereo unspecified) returned Autophagy HCS inactive, PTEN del growth 77.8, Lmaj promast 61.3*, Insulin prom up -0.18, Insulin prom inh 2.6 and bCat KO growth 91.6.
CCOC(=O)N/N=C\c1ccc([N+](=O)[O-])o1 was read as Autophagy HCS inactive, PTEN del growth 25.7, Lmaj promast 97.5*, Insulin prom up -0.32, Insulin prom inh -13.2 and bCat KO growth 20.2.
For COc1ccc2c(c1)Sc1ccccc1N2 the results were Autophagy HCS inactive, Lmaj promast 100.4* and Insulin prom up -4.17.
Screening Cc1ccccc1NC(=S)NCc1ccccc1 returned Autophagy HCS inactive, PTEN del growth 96.2, Lmaj promast 59.4*, Insulin prom up 0.6, Insulin prom inh 38.9 and bCat KO growth 85.9.
`CC1(C)CC(N2CCCC2)=CC(=[N+]2CCCC2)C1` gave Autophagy HCS inactive, PTEN del growth 57.6, Lmaj promast 99.3*, Insulin prom up -0.28, Insulin prom inh 25.0 and bCat KO growth 37.2.
CCOC(=O)C1CCN(C(=O)N2CCOCC2)CC1 was read as Autophagy HCS inactive, PTEN del growth 96.7, Lmaj promast -11.5, Insulin prom up -0.47, Insulin prom inh -11.1 and bCat KO growth 100.2.
`COc1ccc(OC)c(CN2CCCC(C(=O)N3CCCCC3)C2)c1` (stereo unspecified) gave Autophagy HCS inactive, PTEN del growth 88.6, Lmaj promast 6.4, Insulin prom up -0.13, Insulin prom inh 47.1 and bCat KO growth 82.5.
Screening Fc1cccc(Cc2noc(CN3CCOCC3)n2)c1 returned Autophagy HCS inactive, Lmaj promast -3.7 and Insulin prom up 0.5.
For Cc1ccc(-c2nc3ncccc3o2)cc1NC(=O)c1cccnc1 the results were Autophagy HCS inactive, Lmaj promast 10.7, Insulin prom up 0.52 and Insulin prom inh -37.5.
C=CCSc1nc2c(c(=O)[nH]1)C(c1ccccc1)C(C#N)=C(N)O2 (stereo unspecified) was read as Insulin prom up -0.49.
Screening CCN(CCCNC(=O)C1c2ccccc2C(=O)N(CCOC)C1c1ccc(F)cc1)Cc1ccccc1 (stereo unspecified) returned Autophagy HCS inactive, Lmaj promast 99.2*, Insulin prom up -0.52 and Insulin prom inh -66.7.
Cc1csc2sc(-c3ccnc(SCC(=O)NCc4ccccc4)n3)c(C)c12 was read as Insulin prom up -0.48.
For CCOCCCNC(=S)N1CCCN(c2nc3cc(C)c(C)cc3cc2C#N)CC1 the results were Autophagy HCS inactive, Lmaj promast 24.0 and Insulin prom up -1.96.
Screening CCc1ccc(C(C(=O)NC2CCCC2)N(C(=O)/C=C/C(=O)Nc2cc(C)on2)c2ccccc2C)cc1 (stereo unspecified) returned Autophagy HCS inactive, PTEN del growth 15.9, Lmaj promast 99.4*, Insulin prom up 0.5, Insulin prom inh 5.4 and bCat KO growth 15.8.
`CC1CCN(CCOCCOc2ccccc2-c2ccccc2)CC1` gave Autophagy HCS inactive, PTEN del growth 62.7, Lmaj promast 82.7*, Insulin prom up 1.84, Insulin prom inh -20.0 and bCat KO growth 62.4.
Screening Cc1ccc2c(c1)CN1CN2Cc2cc(C)ccc21 returned Autophagy HCS inactive, PTEN del growth 100.1, Lmaj promast -6.8, Insulin prom up 0.59 and bCat KO growth 97.7.

Screening results deposited in PubChem by several laboratories.
